# Results published in article PMC5540273 (PLoS ONE, 2017).
# Tests used:
# Conditions in all cases: concentration: 1 μM, replicates: in singlicate; n = 1
# PIP5K1A = tested on: PIP5K1A
# PIP5K1C = tested on: PIP5K1C
# PIP5K2B = tested on: PIP5K2B
# PIP5K2C = tested on: T1, PIP5K2C
# T1 construct: gene PIP4K2C
# PKAC-alpha = tested on: T2, PKAC-alpha
# T2 construct: gene PRKACA
# PKAC-beta = tested on: T3, PKAC-beta
# T3 construct: gene PRKACB
# PKMYT1 = tested on: PKMYT1
# PKN1 = tested on: PKN1
# PKN2 = tested on: PKN2
# PLK1 = tested on: PLK1
# 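Also: KINOMEscan kinase panel screen.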
SMILES,%Inh (PIP5K1A) [%],%Inh (PIP5K1C) [%],%Inh (PIP5K2B) [%],%Inh (PIP5K2C) [%],%Inh (PKAC-alpha) [%],%Inh (PKAC-beta) [%],%Inh (PKMYT1) [%],%Inh (PKN1) [%],%Inh (PKN2) [%],%Inh (PLK1) [%]
Cl.c1ccc(-c2ccc3c(Nc4ccc5[nH]ccc5c4)ccnc3c2)nc1 [GW440138],50,66,8,65,0,0,0,0,0,0
CN1CCN(Cc2cccc(-c3ccc4c(Nc5ccc(Oc6ccccc6)cc5)ccnc4c3)c2)CC1 [GW578342],26,59,12,9,0,0,0,0,27,0
Cc1occc1-c1ncc(OC[C@@H](N)Cc2c[nH]c3ccccc23)cc1-c1ccc2[nH]nc(C)c2c1.O=C(O)C(F)(F)F [GSK682037],75,19,40,0,99.8,99.5,7,28,64,0
Cc1ccc(S(=O)(=O)Nc2ccc(Nc3nccc(Nc4cccc5[nH]ncc45)n3)cc2)cc1 [GSK581271],0,31,13,57,0,0,15,22,0,0
COc1ccc(Nc2nccc(N3CCC(NC(=O)Nc4cccc(OC)c4)C3)n2)cc1 (stereo not shown) [GSK1379742],0,44,14,16,1,0,0,0,0,5
CC(C)(C)c1ccc2nccc(Nc3cccc(O)c3)c2c1 [GW856795],29,40,8,7,90.5,0,0,0,0,0
Cn1cc(-c2ccc3c(c2)CCN3C(=O)Cc2cccc(F)c2)c2c(N)ncnc21 [GSK2603358],0,56,0,38,0,0,0,0,0,0
Nc1ncc(-c2cccnc2)c2scc(-c3ccc4c(c3)CCN4C(=O)Cc3ccccc3)c12 [GSK683281],0,17,19,0,31,13,13,30,18,5
Nc1ncc(-c2ccc3nccc(-c4ccncc4)c3c2)cc1S(=O)(=O)N1CCOCC1 [GSK1627798],0,0,5,30,0,0,11,12,0,0
O=C(Nc1cccc(Oc2ccc3nc(NC(=O)C4CC4)cn3n2)c1)c1ccccc1C(F)(F)F,39,33,0,34,0,34,0,0,0,0
